High-throughput results deposited in PubChem by National Center for Advancing Translational Sciences (NCATS).
The list is not random: actives were taken first. Their share in the collection is about 8.3%.
HCV inhibitor – qHTS Assay for Inhibitors of Hepatitis C Virus (HCV); Potency, µM (series often up to 41.8 µM), for inactives: at the top dose activity change, negative = inhibition, actives largely listed as inhibitors; Huh7.5.1 HCVcc-Cre infection, luciferase reporter, 44 h; 340,000 compounds, 3.4% hits; note: potency is the fitted concentration of half-maximal effect
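Cells (1,000/well) were plated 4 h before compound, then infected with HCVcc-Cre virus (~0.5 moi). After 44 h further culture, infection was read as luciferase luminescence following a 15 min substrate incubation at room temperature.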
LASV entry inh – qHTS for Inhibitors of binding or entry into cells for Lassa Virus. Lassa virus pseudotype entry inhibition, cell reporter. Potency, µM (doses to about 37.9 µM), without a hit: at the highest dose activity change, negative = inhibition, usual class: inhibitors. 300,000 compounds, 1.2% hits. AID 540256, 2011; calls by dose curve; tested in HEK293 cells; note: potency is the fitted concentration of half-maximal effect; nearly all actives have a fitted effect of over 50% in size
Marburg entry inh – qHTS for inhibitors of binding or entry into cells for Marburg Virus; Marburg virus pseudotyped entry inhibition, cell reporter; Potency, µM (highest dose often 37.8 µM), for the others: at the top dose activity change, negative = inhibition, actives largely listed as inhibitors; 300,000 compounds, 1.8% hits; AID 540276, 2011; calls by dose curve; tested in HEK293 cells; note: potency is the fitted concentration of half-maximal effect
FMDV antiviral – High Throughput Screening for Foot and Mouth Disease Virus Antivirals; FMDV antiviral cell-based qHTS; Potency, µM (doses to about 57.9 µM), for the others: top-dose activity change, negative = inhibition, usual class: inhibitors; 410,000 compounds, 1.2% hits; calls by dose curve; tested in HEK293T cells; note: read-out not given here; potency is the fitted concentration of half-maximal effect; nearly all actives have a fitted effect of over 45% in size
HCMV antiviral – qHTS Assay for inhibitors of the human cytomegalovirus (HCMV); HFF cells, HCMV-luciferase reporter, 72 h; stronger effect = lower value; activity change, negative = inhibition, % at 57.5 µM; 410,000 compounds, 4.5% hits; in the data active = activity change below about -60%; inconclusive = no clear call, values can overlap the other calls; inactive = above about -39%
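Human foreskin fibroblasts infected with luciferase-reporter HCMV at MOI 1 PFU/cell, compounds at two doses. Luciferase measured 72 h post infection; normalized to buffer-only basal and Salinomycin (10uM) controls.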
Giardia FBPA inh – qHTS Assay for Inhibitors of Fructose-1,6-bisphosphate Aldolase from Giardia Lamblia; AID 2451, 2010; purified Giardia FBPA; 290,000 compounds, 0.71% hits; Potency, µM (top dose mostly 59.6 µM), for the others: top-dose activity, negative = inhibition, hits mostly inhibitors; A8B2U2; note: potency is the fitted concentration of half-maximal effect; nearly all actives have a fitted effect of over 55% in size
Target sequence (A8B2U2 whole entry, looked up): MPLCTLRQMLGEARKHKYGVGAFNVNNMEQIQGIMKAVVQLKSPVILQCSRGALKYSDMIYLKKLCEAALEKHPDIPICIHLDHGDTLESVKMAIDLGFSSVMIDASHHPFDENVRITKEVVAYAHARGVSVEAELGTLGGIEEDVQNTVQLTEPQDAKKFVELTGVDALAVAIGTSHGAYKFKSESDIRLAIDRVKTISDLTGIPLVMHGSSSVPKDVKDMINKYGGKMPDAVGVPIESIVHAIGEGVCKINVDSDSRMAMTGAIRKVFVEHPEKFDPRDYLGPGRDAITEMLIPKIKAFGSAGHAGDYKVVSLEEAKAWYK
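Giardia FBPA (40 nM reagent) was preincubated 10 min at RT with compound (up to 57.5 uM final), then substrate plus GAPDH/TPI/NAD/arsenate coupling system with diaphorase/resazurin was added; resorufin fluorescence (525/598 nm) was read after 20 min.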
* hit, by the source's call; ? = inconclusive; . = no result given; [ ] = another dose, or the depositor's remark. Unless noted, calls come from the whole dose curve; as a rule, active = well fitted curve in the direction sought with a large enough effect; inconclusive = small, poorly fitted or top-dose-only effect, or another doubt; inactive = no such curve, though single readings can be large; an effect the other way counts as inactive or inconclusive. % is set by controls: 0 for no effect and ±100 for the full control effect.

SMILES	HCV inhibitor	LASV entry inh	Marburg entry inh	FMDV antiviral	HCMV antiviral	Giardia FBPA inh
Nc1ncc(Br)cc1N=Cc1ccccc1	37%	-20%	-1%	46%	-9	1.1µM*
CCN(CC)S(=O)(=O)c1ccc2c(c1)nc(CN(C)C(=O)Nc1ccc(C)c(F)c1)n2C	.	18%[46.1 µM]	.	-21%	-4	.
C=C(Cl)COc1ccc2c(CCC)cc(=O)oc2c1	10µM*	3%	12%[46.1 µM]	1%	-30	-1%
COc1ccc(N2CCN(C(=O)C(C)n3nc(C)c4sc5ccccc5c4c3=O)CC2)cc1 (centres undefined)	.	?	?	-30%	29	.
COc1ccccc1-c1cc2c(c(OC)c1)OCCN(C(=O)Cn1nc(-c3ccccc3)c3ccccc3c1=O)C2	.	.	.	-9%	.	.
Cc1ccc(CNC(=O)c2c(-c3ccccc3F)noc2C)o1	.	4%[46.1 µM]	.	-6%	-4	.
CN1OC(C)(CC(=O)NCCc2ccccc2)N=C1c1ccccc1F (centres undefined)	.	.	.	.	37	.
C[C@H]1CN([C@@H](C)CO)C(=O)CCCn2nncc2CO[C@@H]1CN(C)C(=O)Nc1ccccc1F	.	.	.	.	-12	.
Clc1ccc(-c2ccc(/C=N/Nc3cc(N4CCOCC4)nc(N4CCOCC4)n3)o2)cc1	?	6%	6.3µM*	?	-34	-23%
CCCNC(=O)C1(C)CCN1C(=O)c1ccccc1CCc1ccccc1 (centres undefined)	.	.	.	0%	-61*	.
O=C(C1CCN(S(=O)(=O)c2ccccc2F)CC1)N1CCN(Cc2ccc3c(c2)OCO3)CC1	13µM*	.	.	?	-33	.
COc1cc(SC)ccc1C(=O)N1CCC(Cc2ccccc2)CC1	.	8.2µM*	?	-25%	.	-6%
Cc1cc(C(=O)CSc2nnc(N)s2)c(C)n1Cc1cccs1	?	0.35µM*	1.6µM*	-71%	-34	-5%
O=C(Nc1ccc(S(=O)(=O)N2CCOCC2)cc1)c1ccc([N+](=O)[O-])s1	8.9µM*	?	-6%[46.1 µM]	-13%	6	.
CC(C)=CCC/C(C)=C/CO/N=C1\C[C@@H](O)[C@@H](O)[C@@H]2[C@@H]3C(=O)N(Cc4ccc5c(c4)OCO5)C(=O)[C@@H]3CC[C@@H]12	.	.	-17%[14.2 µM]	.	.	.
Cc1ccccc1Cn1nnc(-c2ccc(F)cc2)n1	-7%	?	10%[46.1 µM]	18%	-75*	1%
O=C(CSc1n[nH]c(=O)n1C1CC1)Nc1cc(Cl)ccc1Oc1ccccc1	?	?	8.2µM*	14µM*	0	4%
Cc1ccc(C(=O)N2CCN(c3ccc(NC(=O)c4ccc5c(c4)OCCO5)cc3)CC2)cc1	2.8µM*	?	?	14µM*	52	.
CCC(C)(C)c1ccc(OCCCC[n+]2cccc(C)c2)c(C(C)(C)CC)c1	?	?	?	32µM*	-101*	1%
c1ccc(CNc2nc(NCc3ccccc3)c3sccc3n2)cc1	.	.	.	0%	-80*	.
Cc1cc(NC(=O)CSCC(=O)Nc2ccccc2Oc2ccccc2)no1	?	?	2.8µM*	?	-37	.
N#Cc1cc(N2CCCCC2)c([N+](=O)[O-])cc1C#N	20%	2%	3%	0%	-64*	0%
O=C(c1ccc(N2CCN(C(=O)c3ccccc3)CC2)cc1)c1cccc(F)c1	?	-22%[46.1 µM]	?	-22%	-32	12%
S=C(NCc1ccccc1)Nc1cccc2ccccc12	10µM*	?	7%[46.1 µM]	27%	?	-22%
Cc1cc2c(c(C)c1Cl)C(c1ccc3c(c1)OCO3)CC(=O)O2 (centres undefined)	2%	.	.	-13%	15	-20%[89.2 µM]
